“And” between values parts separate entries of the source, which are not always exact repeats. Identical values can stand only once. Results filed as inconclusive are left out. The source made the active and inactive calls. Unless noted, calls come from the whole dose curve.
How the values were obtained:
[1] = biological target: Bile acid receptor (Homo sapiens) (UniProt Q96RI1); test: qHTS assay for small molecule antagonists of farnesoid X receptor signaling (AID 588526); note: % is set by controls: 0 for no effect and ±100 for the full control effect
Bile acid receptor (Homo sapiens), sequence (Q96RI1 whole entry, looked up): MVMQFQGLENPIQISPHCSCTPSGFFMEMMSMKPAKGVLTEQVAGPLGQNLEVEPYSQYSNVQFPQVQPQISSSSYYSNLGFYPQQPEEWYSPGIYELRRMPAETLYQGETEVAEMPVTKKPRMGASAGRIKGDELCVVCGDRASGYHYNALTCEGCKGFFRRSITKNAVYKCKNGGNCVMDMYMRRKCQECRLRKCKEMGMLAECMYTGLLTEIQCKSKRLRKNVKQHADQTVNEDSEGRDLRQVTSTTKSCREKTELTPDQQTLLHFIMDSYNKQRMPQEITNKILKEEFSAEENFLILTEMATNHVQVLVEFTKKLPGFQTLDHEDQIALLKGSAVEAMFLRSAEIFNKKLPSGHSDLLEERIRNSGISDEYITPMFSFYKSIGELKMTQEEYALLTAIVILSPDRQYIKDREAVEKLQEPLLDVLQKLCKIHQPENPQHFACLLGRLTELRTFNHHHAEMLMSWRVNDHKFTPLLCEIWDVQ
Method in brief: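 Concentration-response titrations were fitted to the Hill equation for half-maximal inhibition and maximal response, with data normalised to 50 uM chenodeoxycholic acid and DMSO control wells. Cells: FXR-UAS-bla HEK293T, dialyzed FBS.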

[2] = biological target: Glucocorticoid receptor (Homo sapiens) (UniProt P04150); test: qHTS assay for small molecule agonists of glucocorticoid receptor signaling (AID 588532; active = well fitted curve in the direction sought with a large enough effect in the signal ratio, with a control signal flat; the % refers to the signal ratio;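 note: 100% = dexamethasone at 0.1 µM and 0% = DMSO only wells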); conditions: HeLa MMTV-bla, beta-lactamase ratio, agonist, 18 h; stronger effect = higher value; percent of dexamethasone control, DMSO zero
Glucocorticoid receptor (Homo sapiens), sequence (P04150 whole entry, looked up): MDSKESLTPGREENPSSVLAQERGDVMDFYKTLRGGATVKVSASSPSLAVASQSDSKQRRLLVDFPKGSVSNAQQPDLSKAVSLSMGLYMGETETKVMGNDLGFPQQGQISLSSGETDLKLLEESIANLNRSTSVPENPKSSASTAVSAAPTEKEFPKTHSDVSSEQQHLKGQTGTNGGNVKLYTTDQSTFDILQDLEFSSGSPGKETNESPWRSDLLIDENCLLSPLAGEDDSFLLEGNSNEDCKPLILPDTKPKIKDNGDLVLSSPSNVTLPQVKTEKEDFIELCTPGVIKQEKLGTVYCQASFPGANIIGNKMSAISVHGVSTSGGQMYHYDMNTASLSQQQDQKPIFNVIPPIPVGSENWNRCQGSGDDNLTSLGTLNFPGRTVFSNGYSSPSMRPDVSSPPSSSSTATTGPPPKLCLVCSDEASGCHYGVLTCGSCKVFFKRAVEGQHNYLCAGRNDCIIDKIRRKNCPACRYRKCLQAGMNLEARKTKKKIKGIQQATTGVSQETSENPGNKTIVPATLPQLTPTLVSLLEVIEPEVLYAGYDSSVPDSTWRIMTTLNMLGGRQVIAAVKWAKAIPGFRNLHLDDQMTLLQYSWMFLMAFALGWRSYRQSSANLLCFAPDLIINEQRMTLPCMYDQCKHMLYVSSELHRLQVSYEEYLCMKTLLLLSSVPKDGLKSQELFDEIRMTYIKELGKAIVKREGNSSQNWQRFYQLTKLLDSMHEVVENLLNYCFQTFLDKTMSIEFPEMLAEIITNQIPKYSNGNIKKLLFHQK
Method in brief: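 Stimulation of a glucocorticoid response element-driven beta-lactamase gene was measured in HeLa cells. Responses were scaled between DMSO basal and 0.1 uM dexamethasone, then fitted for half-maximal stimulation.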

[3] = biological target: Glucocorticoid receptor (Homo sapiens) (UniProt P04150); test: qHTS assay for small molecule antagonists of glucocorticoid receptor signaling (AID 588533; active = well fitted inhibition curve with a large enough effect in the signal ratio, with a control signal flat, not every such curve was filed as active; the % refers to the signal ratio;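 note: cells stimulated with 2 nM dexamethasone as agonist; % is set by controls: 0 for no effect and ±100 for the full control effect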)
Method in brief: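 Antagonist-mode qHTS: compound titrations added to GRE-bla HeLa cells, then dexamethasone 2 nM final; 18 h, 37 C. CCF4 FRET fluorescence normalized to dexamethasone and DMSO; IC50 from Hill fit.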

[4] = biological target: Peroxisome proliferator-activated receptor gamma (Homo sapiens) (UniProt P37231); test: qHTS assay for small molecule antagonists of peroxisome proliferator-activated receptor gamma signaling (AID 588537; active = well fitted inhibition curve with a large enough effect in the signal ratio, with a control signal flat, not every such curve was filed as active; the % refers to the signal ratio;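 note: reporter cells co-stimulated with 50 nM rosiglitazone agonist during compound treatment; % of control where 0% means no effect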)
Peroxisome proliferator-activated receptor gamma (Homo sapiens), sequence (P37231 whole entry, looked up): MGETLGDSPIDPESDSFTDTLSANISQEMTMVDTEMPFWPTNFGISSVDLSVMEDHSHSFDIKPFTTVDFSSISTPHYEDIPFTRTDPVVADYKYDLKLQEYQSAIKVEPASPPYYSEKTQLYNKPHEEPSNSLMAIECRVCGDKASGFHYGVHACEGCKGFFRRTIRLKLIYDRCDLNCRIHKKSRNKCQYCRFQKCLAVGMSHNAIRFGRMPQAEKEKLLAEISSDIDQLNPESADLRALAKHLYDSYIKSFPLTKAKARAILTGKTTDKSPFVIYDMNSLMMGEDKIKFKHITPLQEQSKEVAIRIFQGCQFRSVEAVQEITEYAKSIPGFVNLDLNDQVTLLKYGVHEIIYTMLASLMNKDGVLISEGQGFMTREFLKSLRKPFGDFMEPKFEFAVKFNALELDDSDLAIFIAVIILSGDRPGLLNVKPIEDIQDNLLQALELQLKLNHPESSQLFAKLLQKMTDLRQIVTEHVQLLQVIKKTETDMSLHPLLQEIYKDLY
Method in brief: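 PPAR-gamma-UAS-bla HEK293 cells (3000/well, 1% charcoal/dextran-stripped FBS) were preincubated 6-6.5 h at 37 C, given titrated compounds, then stimulated with 50 nM rosiglitazone for 16 h. Beta-lactamase activity was read with CCF4 dye; IC50 came from Hill fits.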

[5] = qHTS assay for environmental chemicals that activate the Aryl hydrocarbon Receptor (AhR) signaling pathway (AID 651777; active = well fitted activation curve with a large enough effect; note: % of control where 0% means no effect; nearly all actives have a fitted effect of over 15% in size); conditions: 1A2-DRE human hepatoma cells, luciferase, 24 h; activation: stronger effect = higher value
Method in brief: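 Concentration–response screening used 1,200 1A2-DRE cells per well, 24 hr compound exposure (37 C, 5% CO2), and One-Glo luminescence as the AhR-driven CYP1A2 reporter signal.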

[6] = biological target: Estrogen receptor (Homo sapiens) (UniProt P03372); test: qHTS assay for small molecule antagonists of estrogen receptor alpha signaling (AID 588513; active = well fitted curve in the direction sought with a large enough effect in the signal ratio, with a control signal flat, not every such curve was filed as active; the % refers to the signal ratio; note: % is set by controls: 0 for no effect and ±100 for the full control effect)
Estrogen receptor (Homo sapiens), sequence (P03372 whole entry, looked up): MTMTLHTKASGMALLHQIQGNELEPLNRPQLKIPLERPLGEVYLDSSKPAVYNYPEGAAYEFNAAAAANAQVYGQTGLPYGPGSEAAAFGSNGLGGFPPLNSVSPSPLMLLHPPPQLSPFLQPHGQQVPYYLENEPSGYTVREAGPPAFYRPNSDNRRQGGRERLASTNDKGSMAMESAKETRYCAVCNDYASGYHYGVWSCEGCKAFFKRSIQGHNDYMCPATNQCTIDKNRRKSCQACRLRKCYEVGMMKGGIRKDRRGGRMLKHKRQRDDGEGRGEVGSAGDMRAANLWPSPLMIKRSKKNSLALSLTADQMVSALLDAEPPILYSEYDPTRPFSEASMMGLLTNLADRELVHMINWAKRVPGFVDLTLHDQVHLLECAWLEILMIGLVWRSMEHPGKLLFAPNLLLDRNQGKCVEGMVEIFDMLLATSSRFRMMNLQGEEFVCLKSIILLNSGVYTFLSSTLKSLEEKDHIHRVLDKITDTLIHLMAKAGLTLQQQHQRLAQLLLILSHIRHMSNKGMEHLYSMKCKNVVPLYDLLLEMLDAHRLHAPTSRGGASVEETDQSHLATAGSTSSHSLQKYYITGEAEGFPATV
Method in brief: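 Beta-lactamase reporter, antagonist mode, HEK 293 GripTite cells; 0.5nM E2 stimulus, 18 h, 37 C; CCF4 dye 2 h RT; fluorescence. IC50 and efficacy from Hill fits, normalized to E2 and DMSO.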

[7] = biological target: Estrogen receptor (Homo sapiens) (UniProt P03372); test: qHTS assay for small molecule agonists of estrogen receptor alpha signaling (AID 588514); note: nearly all actives have a fitted effect of over 70% in size; note: potency is the fitted concentration of half-maximal effect;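 for activation: 0% = vehicle only and 100% = reference agonist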
Method in brief: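 Reporter-gene assay. […] controls beta-lactamase in HEK 293 GripTite cells; after 18 hrs with compound, CCF4 substrate is added for 2 hrs and fluorescence is read.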

[8] = biological target: Bile acid receptor (Homo sapiens) (UniProt Q96RI1); test: qHTS assay for small molecule agonists of farnesoid X receptor signaling (AID 588527); conditions: HEK293T FXR-UAS-bla, beta-lactamase ratio, 16 h; stronger effect = higher value;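 note: series mostly up to about 77 µM; 0% = vehicle basal and 100% = reference agonist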
Method in brief: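 Agonist-mode beta-lactamase reporter in GeneBLAzer FXR-UAS-bla HEK293T cells, titration up to 92 uM, 16 h exposure at 37 C, CCF4 fluorescence. Response scaled to DMSO (0%) and 100 uM chenodeoxycholic acid (100%), then Hill-fitted for EC50 and efficacy.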

[9] = biological target: Peroxisome proliferator-activated receptor delta (Homo sapiens) (UniProt Q03181); test: qHTS assay for small molecule agonists of peroxisome proliferator-activated receptor delta signaling (AID 588534);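 note: 0% = DMSO basal wells and 100% = positive control agonist at 10 µM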
Peroxisome proliferator-activated receptor delta (Homo sapiens), sequence (Q03181 whole entry, looked up): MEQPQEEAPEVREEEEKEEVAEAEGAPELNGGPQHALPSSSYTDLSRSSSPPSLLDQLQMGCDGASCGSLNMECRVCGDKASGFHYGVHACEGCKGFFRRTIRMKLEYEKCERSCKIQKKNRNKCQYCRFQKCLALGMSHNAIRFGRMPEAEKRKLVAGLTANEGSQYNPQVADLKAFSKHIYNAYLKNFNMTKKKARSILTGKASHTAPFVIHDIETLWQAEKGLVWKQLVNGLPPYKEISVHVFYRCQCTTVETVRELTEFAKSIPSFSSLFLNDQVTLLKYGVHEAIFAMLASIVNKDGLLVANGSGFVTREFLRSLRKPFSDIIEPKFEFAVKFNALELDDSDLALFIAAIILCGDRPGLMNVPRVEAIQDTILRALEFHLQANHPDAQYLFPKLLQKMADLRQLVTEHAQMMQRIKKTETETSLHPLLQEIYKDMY
Method in brief: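 Reporter cells were plated and held 5 hrs at 37 C before compounds were added. After 18 hrs at 37 C, CCF4 dye was loaded for 2 hrs at RT and fluorescence measured.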

[10] = biological target: Retinoic acid receptor RXR-alpha (Homo sapiens) (UniProt P19793); test: qHTS assay for small molecule agonists of retinoid X receptor alpha signaling (AID 588544);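 note: 0% = DMSO basal wells and 100% = reference agonist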
Retinoic acid receptor RXR-alpha (Homo sapiens), sequence (P19793 whole entry, looked up): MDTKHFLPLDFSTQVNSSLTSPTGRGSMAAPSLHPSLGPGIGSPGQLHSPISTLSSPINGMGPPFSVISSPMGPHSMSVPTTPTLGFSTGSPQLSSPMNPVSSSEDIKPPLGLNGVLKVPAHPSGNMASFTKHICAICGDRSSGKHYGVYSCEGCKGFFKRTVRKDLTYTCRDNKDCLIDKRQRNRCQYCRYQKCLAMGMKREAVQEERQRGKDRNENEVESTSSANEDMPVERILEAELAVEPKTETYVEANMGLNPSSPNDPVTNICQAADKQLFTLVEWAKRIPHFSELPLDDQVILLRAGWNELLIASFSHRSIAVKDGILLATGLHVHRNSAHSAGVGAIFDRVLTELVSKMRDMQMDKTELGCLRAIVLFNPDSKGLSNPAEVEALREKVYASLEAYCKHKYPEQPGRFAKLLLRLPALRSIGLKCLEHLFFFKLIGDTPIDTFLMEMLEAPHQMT

[11] = biological target: Thyroid hormone receptor beta (Homo sapiens) (UniProt P10828); test: qHTS assay for small molecule antagonists of thyroid hormone receptor beta signaling (AID 588547; active = well fitted inhibition curve with a large enough effect in the signal ratio, with a control signal flat, not every such curve was filed as active; the % refers to the signal ratio;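 note: cells stimulated with 0.4 nM T3 agonist during compound exposure; series mostly up to about 77 µM; % is set by controls: 0 for no effect and ±100 for the full control effect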); conditions: TR-UAS-bla HEK293, beta-lactamase ratio, antagonist mode, 18 h
Thyroid hormone receptor beta (Homo sapiens), sequence (P10828 whole entry, looked up): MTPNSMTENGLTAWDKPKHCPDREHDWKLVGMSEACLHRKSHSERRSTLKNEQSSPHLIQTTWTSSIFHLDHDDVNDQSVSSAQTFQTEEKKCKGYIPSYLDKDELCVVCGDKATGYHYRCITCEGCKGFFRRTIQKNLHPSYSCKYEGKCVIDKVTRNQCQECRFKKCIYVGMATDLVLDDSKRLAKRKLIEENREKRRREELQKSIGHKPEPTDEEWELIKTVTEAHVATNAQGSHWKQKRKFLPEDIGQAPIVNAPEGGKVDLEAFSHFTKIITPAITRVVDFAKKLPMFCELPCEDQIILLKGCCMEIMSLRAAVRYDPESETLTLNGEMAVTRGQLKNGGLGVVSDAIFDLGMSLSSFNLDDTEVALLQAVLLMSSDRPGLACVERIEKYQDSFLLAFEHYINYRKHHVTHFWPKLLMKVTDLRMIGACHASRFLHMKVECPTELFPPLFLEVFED
Method in brief: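 TR-UAS-bla GripTite HEK293 cells in 2% charcoal/dextran FBS medium were preincubated 4 h at 37 C, given compound (0.59 nM to 92 uM) plus 0.4 nM T3 (final) for 18 h, then CCF4 for 2 h at RT; Hill fit gave IC50.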

[12] = qHTS assay for small molecule activators of the human pregnane X receptor (PXR) signaling pathway (AID 720659; call rule not given here; note: 0% is about no effect)
[13] = biological target: Androgen receptor (Homo sapiens) (UniProt P10275); test: qHTS assay for small molecule agonists of androgen receptor signaling (AID 588515; active = well fitted curve in the direction sought with a large enough effect in the signal ratio, with a control signal flat; the % refers to the signal ratio; note: % is set by controls: 0 for no effect and ±100 for the full control effect); conditions: AR-UAS-bla HEK293, beta-lactamase ratio, agonist 16 h; stronger effect = higher value
Androgen receptor (Homo sapiens), sequence (P10275 whole entry, looked up): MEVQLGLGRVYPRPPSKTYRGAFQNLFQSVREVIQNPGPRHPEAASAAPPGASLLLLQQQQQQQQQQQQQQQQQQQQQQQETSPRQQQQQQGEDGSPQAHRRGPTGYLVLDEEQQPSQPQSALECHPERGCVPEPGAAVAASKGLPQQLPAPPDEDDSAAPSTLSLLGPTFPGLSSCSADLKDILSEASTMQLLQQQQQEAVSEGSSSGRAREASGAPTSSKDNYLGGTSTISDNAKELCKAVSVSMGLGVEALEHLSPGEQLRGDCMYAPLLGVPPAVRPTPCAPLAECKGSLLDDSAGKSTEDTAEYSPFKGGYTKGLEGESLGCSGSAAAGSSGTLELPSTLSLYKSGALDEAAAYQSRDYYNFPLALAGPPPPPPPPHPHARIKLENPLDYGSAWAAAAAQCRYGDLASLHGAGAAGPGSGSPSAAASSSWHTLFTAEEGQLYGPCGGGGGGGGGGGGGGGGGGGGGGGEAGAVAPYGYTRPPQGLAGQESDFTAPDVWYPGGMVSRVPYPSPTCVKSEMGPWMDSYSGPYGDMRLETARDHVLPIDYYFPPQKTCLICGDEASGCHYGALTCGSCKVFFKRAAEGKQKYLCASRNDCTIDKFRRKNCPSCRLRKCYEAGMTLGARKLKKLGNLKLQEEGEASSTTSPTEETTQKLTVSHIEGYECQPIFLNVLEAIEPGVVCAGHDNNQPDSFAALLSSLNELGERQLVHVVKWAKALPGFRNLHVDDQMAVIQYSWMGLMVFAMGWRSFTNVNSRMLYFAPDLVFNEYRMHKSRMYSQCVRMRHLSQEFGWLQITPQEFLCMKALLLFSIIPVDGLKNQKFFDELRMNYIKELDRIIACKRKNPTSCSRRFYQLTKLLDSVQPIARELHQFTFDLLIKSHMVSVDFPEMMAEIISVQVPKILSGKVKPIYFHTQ
Method in brief: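 EC50 and efficacy came from Hill fits of titrations (up to 92 uM) normalized to 30 nM R1881 as 100% and DMSO as 0%. Compound exposure was 16 h at 37 C on AR-UAS-bla HEK293 cells, with a 405/460/530 nm CCF4 fluorescence read.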

CCCCSP(=O)(SCCCC)SCCCC
inactive: outcome [1] | activation [2] -15% | Potency [3] | Potency [4] | activation [5] -2.91%

CNC(=O)Oc1cccc2c1OC(C)(C)O2
inactive: Potency [6] | Potency [7] | outcome [1] | activation [8] -0.605% | activation [2] -2.85% | Potency [3] | outcome [9] | Potency [4] | Potency [10] | activation [5] 1.33%

CC(C)(C)C(=O)C(Oc1ccc(Cl)cc1)n1cncn1 (centres undefined)
inactive: activation [2] -3.08% and -1.34% | outcome [9] | Potency [4] | activity change % (negative = inhibition) [11] -2.73% and -13.2%
active: Potency [7] 39.8 µM

N#Cc1c(Cl)cccc1Cl
inactive: Potency [6] | Potency [7] | activation [2] 0.597% | Potency [3] | outcome [9] | activation [5] -0.167% | outcome [12]

CNC(=O)Oc1ccccc1OC(C)C
inactive: Potency [6] | Potency [7] | activation [2] -7.67% | Potency [3] | outcome [9] | Potency [10] | activity change % (negative = inhibition) [11] 16.1% | outcome [12]

CCC(=O)Nc1ccc(Cl)c(Cl)c1
inactive: activation [13] 16.4% | Potency [10] | activation [5] 4.76% | outcome [12]

CCS(=O)CCSP(=O)(OC)OC (centres undefined)
inactive: Potency [6] | Potency [7] | activation [13] 7.09% | outcome [1] | activation [2] 2.31% | Potency [3] | outcome [12]

COP(N)(=O)SC (centres undefined)
inactive: Potency [6] | Potency [7] | outcome [1] | activation [8] 2.48% | activation [2] -1.71% and 14.7% | Potency [3] | outcome [9] | outcome [12]
